Pf Dd2 growth: inhibitors of Plasmodium falciparum Dd2 growth; P. falciparum Dd2 growth, SYBR Green, 72 h; Potency, µM (doses to about 28.9 µM), without a hit: at the top dose activity, negative = inhibition, usual class: inhibitors; 120,000 compounds, 4.3% hits; active = well fitted inhibition curve with a large enough effect;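 note: plate controls were DMSO vehicle for no effect and reference drug for full effect; nearly all actives have a fitted effect of over 65% in size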
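Infected erythrocytes (Dd2, 0.3% parasitemia, 2.5% hematocrit final) are added to compound in RPMI-1640/Albumax II medium, grown 72 h at 37C in low oxygen, then lysed with saponin/Triton-X containing SYBR Green and read by fluorescence.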
* marks the source's active call; other numbers are inactive results; i = inactive; [ ] = remark or other dose. This is one part of a sample in which hits are shown more often than they occur. Potency is the fitted concentration of half-maximal effect.

SMILES	Pf Dd2 growth
CCOc1ccccc1CN1CCC2(CCN([S+](=O)([O-])c3ccc(C)cc3)CC2)Oc2ccccc21	4µM*
Cc1ccc(-c2cc3c(=O)n(CCNC(=O)Cc4cccc(F)c4)ccn3n2)c(C)c1	0%
COc1ccc(NC(=O)c2cc3c(n2C)CCN(Cc2ccc(F)cc2)C3)cc1	2.5µM*
COCCCNC(=O)c1cnn(-c2ccc(F)cc2F)c1C1CCNCC1	-3%
C#CCO[C@@H]1CCN(S(=O)(=O)c2cccs2)[C@H](C(=O)N[C@H](C)C(N)=O)C1	14%[44.1 µM]
CN(C)C1CCN(c2nccc(C3(c4ccccc4Cl)CCNCC3)n2)C1 (configuration not stated)	-25%
O=C1CCN(C(=O)CCCc2c[nH]c3ccccc23)CCCOCCN1	-21%
O=C(NC1CCCN(c2cc(-c3ccccc3)[nH]n2)C1)c1cccc(Br)c1 (configuration not stated)	-9%
CCOc1ccccc1CN1CCCCCCNC(=O)CC1	i
CCCN(CCC)C(=O)[C@@]12CCCC[C@H]1N(CCC(C)C)C(=O)CC2	10µM*
CCNc1ncc(CN2CCC(N)(C(=O)O)C2)cn1 (configuration not stated)	4%
COCCOCc1nc(C2CCCCN2C(=O)NCc2ccccc2)no1 (configuration not stated)	-18%
Cc1ccc(C)c(CSc2ccc3nnc(CCNS(=O)(=O)c4ccccc4)n3n2)c1	-4%
Cc1ccc(-c2nc(S(=O)(=O)c3ccc(C)cc3)c(N3CCN(c4ccccc4)CC3)o2)cc1	25%
O=C(NCc1ccc2c(c1)CCCO2)c1ccc(C2CCNC2)cc1 (configuration not stated)	-17%
Cc1cc(C)c(Cn2c(C3CC(=O)N(c4ccc(F)cc4)C3)nc3ccccc32)c(C)c1 (configuration not stated)	i
Cc1nnc2n1CCC(NC(=O)CCc1c[nH]c3ccccc13)CC2 (configuration not stated)	36%
CCOC(=O)c1cnc2c(C)cc(C)cc2c1Nc1ccccc1OCC	0%
COc1cccc(CN2CCC(C(Cc3ccccc3F)N(C)C(=O)c3cccs3)CC2)c1O (configuration not stated)	i
CNC(=O)C1(N2CCC[C@H]2C(=O)N(C)CCN(C)C)CCC1	-2%[44.1 µM]
O=C(c1ccccc1)N1CCC(N2CCCC2=O)CC1	-1%[44.1 µM]
O=C(CCc1ccccc1)N1CCC(Oc2ccc(C(=O)N3CCOCC3)cn2)CC1	11%
CC1(c2ccccc2)N(Cc2cccnc2)C(=O)OC12CCN(C(=O)Cc1cccc(F)c1)CC2 (configuration not stated)	i
COCCCN1C(=O)c2[nH]nc(-c3ccccc3O)c2C1c1ccc(OCc2ccccc2)cc1 (configuration not stated)	8.9µM*
COC[C@@H]1CN(C(=O)c2cccc(C)c2)C[C@H]1c1nc(C2CC2)no1	-12%
SMILES	Pf Dd2 growth
COC[C@@H]1[C@H](C(=O)N2CCN(c3ccc(F)cc3)CC2)CCC(=O)N1C	6%
COc1ccc(-c2nnc(SCC(=O)N3CCCCC3)o2)cc1	-22%
COC[C@H]1CCCN1C(=O)C[C@@H]1O[C@H](CNC(=O)NC(C)C)[C@@H](O)[C@H]1O	35%[44.1 µM]
O=C(Cn1cccc1-c1nc(-c2ccccc2)no1)NCCc1ccc(Cl)cc1	39%
CCNC(=O)N(C1CC1)C1CCOC2(CCN(C(=O)C3(c4ccccc4)CC3)CC2)C1 (configuration not stated)	-21%
CCCCN(C)CCCNC(=O)Cn1ncc2c3ccccc3n(Cc3cc(C)ccc3C)c2c1=O	0.45µM*
CN(C)C[C@@H]1CN(c2ncccn2)C[C@H]1NC(=O)c1ccccc1F	20%
Cc1ccc(C(=O)N[C@@H]2CN(C)C[C@H]2CN(C)C)s1	26%
CC1(C(=O)O)CCN(C(=O)c2cccc(Cl)c2)CC1	-12%[44.1 µM]
COCC1CCN(Cc2cn(-c3ccccc3C)nc2-c2ccc(OC)c(F)c2)CC1	10µM*
CCOc1ccccc1NC(=O)N1CC(C)Oc2ccc(Cl)cc21 (configuration not stated)	15%
CN1CCC(OC2CCN(C(=O)c3cccc(C(F)(F)F)c3)CC2)CC1	-23%
Cc1cccc(OCc2ccc(-c3nc(C#N)c(N4CCN(c5ccccc5)CC4)o3)o2)c1	10µM*
C=Cc1ccc(Cn2c(C(=O)O)c(CNCCc3ccco3)c3ccc(C)cc32)cc1	-22%
Cc1ccn2c(Nc3c(C)cccc3C)c(-c3ccsc3)nc2c1	11µM*
Cc1ccc2[nH]c(CN3CCCC4(CC3)CN(C)C(=O)O4)cc(=O)c2c1 (configuration not stated)	-15%
Cc1ccccc1OCC(O)Cn1c(=N)n(CCN2CCCCC2)c2ccccc21 (configuration not stated)	2.8µM*
Cc1cccc(CN2CCCCCCN(C)C(=O)[C@@H]3CCC[C@@H]32)c1	2.5µM*
O=C1NC2(CCN(CC3CCCC3)CC2)COc2ccccc21	-10%[44.1 µM]
CC(=O)Nc1ccc(C2(C(=O)N3CCCCCC3)CCC2)cc1	-21%
CN(C)c1cccc(C(=O)NC2CCN(c3cc(-c4ccc(Cl)cc4)[nH]n3)C2)c1 (configuration not stated)	7.9µM*
O=C(N1CCC(Cc2nc(C3CCOCC3)no2)CC1)C1(c2ccccc2)CC1	10%
CCOc1ccc(NC(=O)CN2C(=O)NC3(CCOCC3)C2=O)cc1	-9%
Cc1noc2ccc(-c3ccccc3OCc3ccccc3)nc12	-20%[44.1 µM]
Cc1ccc(OCCC2CCN(C(=O)CC(F)(F)F)C2)cc1 (configuration not stated)	-23%
SMILES	Pf Dd2 growth
CCc1ccc2nc(N(Cc3cccnc3)C(=O)c3ccc(C#N)cc3)sc2c1	8.9µM*
CCN(CC)c1cc(C)c2cc(NC(=O)/C=C/c3ccccc3Cl)ccc2n1	10µM*
CC(C)OCc1cc(CN2CCN(c3cccc(C(F)(F)F)c3)CC2)c(O)c2ncccc12	1.4µM*
CCOC(=O)c1cnc(N2CCN(c3ccc(OC)cc3)CC2)c2ccccc12	12%
COCCN(Cc1cnn(-c2ccccc2C)c1)CC1CC1	7.1µM*
COCCNS(=O)(=O)c1cccc2c1CN(C(=O)CCn1cncn1)CC2	-10%
O=C(CCn1nnc2ccccc21)N1CCOCC(O)(CN2CCCC2)C1 (configuration not stated)	0%
CCc1[nH]nc(C(=O)N2CCC(c3[nH]ncc3-c3cccc(C)c3)CC2)c1C	-15%
Cc1c(F)cccc1NC(=O)N1CCC(Oc2ncccc2C(=O)N2CCOCC2)C1 (configuration not stated)	10%
COc1cc(=O)n2c(c1C(=O)Nc1ccc(C(C)C)cc1)CCCC2	-21%
CCc1ccc(C2C(C(=O)Nc3ccccc3OC)=C(C)Nc3c(C(=O)Nc4ccc(C)cc4)cnn32)cc1 (configuration not stated)	11µM*
CN(C)c1nc2c(c(=O)[nH]1)CCN(Cc1cccc(F)c1F)CC2	i[5.79 µM]
O=C(Nc1ccc(-c2nnc3n2CCCC3)cc1)c1cc(C2CC2)[nH]n1	i
CCOc1ccc(Cn2c(CNS(=O)(=O)c3cccc(Cl)c3)nc3cccnc32)cc1	-8%
CC1CCN(C(=O)CSc2nc3c([nH]c4ccccc43)c(=O)n2-c2ccccc2)CC1	29%
C=CCN(Cc1cccc(OC)c1)C(=O)c1ccccc1C#N	-12%
N#Cc1ccc(CN2CCC3(CC2)CC(=O)Nc2ccccc2O3)cc1	i
CN1CCC(N2CCOC[C@H]2c2ncc(C(C)(C)C)[nH]2)CC1	9%[44.1 µM]
CN(Cc1cccc(C(F)(F)F)c1)Cc1ccccc1C(F)(F)F	-3%[44.1 µM]
